The values that follow come from PubChem BioAssay (NCI).

The panel holds about 83,000 compounds, 20% with a hit somewhere; the sample as a whole holds those more often.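 Treatment: one concentration, 48 hours, 96-well format. Scoring: percent growth, with anything below 10 considered active.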 The source made the active and inactive calls.

In this test the test system is HCC-2998 colon. The experiment in a line: NCI-60 one-dose screen, 48 h (100 = growth as untreated, 0 = no growth, -100 = all killed). The settings on record: 10 µM. As to the method: Growth inhibition of the HCC-2998 human tumor cell line is measured as a screen for anti-cancer activity. Cells are grown in 96 well plates and exposed to the test compound for 48 hours. Compounds are tested at a single concentration, which is 10^-5 M for most compounds. The reported endpoint is percent growth (GI% or GIPRCNT), where numbers from 0 - 100% represent growth inhibition, and numbers from -100% - 0 represent cell death. For example, a value of 40 represents 60% growth inhibition. A value of 0 means no net growth occurred over the course of the experiment. A value of -40 indicates 40% of cells at the beginning of the experiment died by the end of the experiment. A value of -100 means all cells are dead at the end of the experiment.
NCI-60 Human Tumor Cell Lines Screen was performed using the standard one-dose NCI protocol, which is described in more detail at https://dtp.cancer.gov/discovery_development/nci-60/default.htm.
Compounds with GIPRCNT values below 10 were considered active. Activity score was based on GIPRCNT using the following formula: […]
Score is 0 for GIPRCNT values of 100 or above, 50 for GIPRCNT values of 0, and 100 for GIPRCNT values of -100.
As for `COc1ccc(C(=O)c2cc3c(OC)c(OC)c(OC)cc3[nH]2)cc1`, the growth is 51.3% (inactive). Consider `COc1ccc(-c2cc(-c3ccc(Cl)cc3)nc(SCCCC(=O)NO)n2)cc1OC`, for which the growth was -50.7% (active). The value for `COc1ccc(C(=O)N2C=Cc3ccccc3C2C#N)cc1` (stereo not given) was 103% (inactive). In the case of `Nc1nc(-c2ccc(Cl)cc2)cc(-c2cc3ccccc3oc2=O)n1`, the growth is 126% (inactive). As for `NC(CSC(c1ccccc1)(c1ccccc1)c1cccc2ccccc12)C(=O)O` (stereo not given), the growth was 103% (inactive). For the compound `Nc1nc(N)c(N)c(Nc2ccc(CCO)cc2)n1`, the growth is 106% (inactive). Take `CCOC(=O)c1cc(C(=O)c2ccc(Cl)cc2)n2ccc(-c3cc[n+](CC(=O)c4ccc(OC)cc4)cc3)cc12`: the growth is 100% (inactive).

Turning to `O=C1/C=C/[C@@H](O)[C@@H]2C[C@@H](O)C[C@H]2/C=C/CCC[C@H](CCc2ccc(C(F)(F)F)cc2)O1`, the growth was -11.5% (active). Regarding `C#C[C@]1(O)CCC2C3CCc4cc(OC5CCCC5)ccc4C3CC[C@@]21C` (stereo not given in full), the growth was 74.1% (inactive). For the compound `CN1CCN(CCCn2c(=O)c3sc4ncccc4c3n3nnc(-c4ccccc4)c23)CC1`, the growth is -5.79% (active). As to `COc1ccc(-c2cc(-c3cc(OC)ccc3OC)nc(N)c2C#N)cc1`, the growth was 76.6% (inactive). The figure for `O=C1/C=C/[C@@H](O)[C@@H]2C[C@@H](O)C[C@H]2/C=C/CCC[C@H](CCc2ccc(NC(=S)Nc3ccc4c(c3)C(=O)OC43c4ccc(O)cc4Oc4cc(O)ccc43)cc2)O1` is -7.57% (active); for `Cc1ccc2nc(Cl)c(-c3nc4ccccc4o3)cc2c1` it is 87.8% (inactive); for `COc1ccc(-c2csc(NC(=O)c3ccc(Cc4n[nH]c(=O)c5cccnc45)cc3)n2)cc1` it is 90.1% (inactive). The value for `CCN(CC)CCOc1ccc2c(c1O)C(=O)c1ccccc1C2=O` was 96.7% (inactive). Consider `O=[N+]([O-])c1ccc2ncccc2c1Cl`, for which the growth is 106% (inactive).

Take `COc1ccc(-c2nn(-c3cccc(Cl)c3)cc2C=C(C#N)C#N)cc1`: the growth is 8.75% (active).

In the case of `CCCN(CCC)C(=O)[C@H](CC)[C@@H]1CC[C@@H](C)[C@@H]([C@H](C)[C@@H](O)[C@@H](C)C(=O)[C@H](CC)C2O[C@]3(C=C[C@@H](O)[C@]4(CC[C@@](C)([C@H]5CC[C@](O)(CC)[C@H](C)O5)O4)O3)[C@H](C)C[C@@H]2C)O1` (stereo not given in full), the growth is 4.75% (active). Consider `O=C(COc1cccc(/C=C2\CSc3ccc(Cl)cc3C2=O)c1)c1ccc(Cl)cc1`, for which the growth is 32.9% (inactive). The figure for `CC(C)CCN(CCC(C)C)CC(=O)Nc1ccc(S(=O)(=O)c2ccc(NC(=O)CN(CCC(C)C)CCC(C)C)cc2)cc1` is 95.8% (inactive); for `O=C(O)c1cn(C2CC2)c2cc(N3CCN(C(=O)c4cc(-c5ccc(Cl)cc5)nc5ccccc45)CC3)c(F)cc2c1=O` it is 99.2% (inactive); for `COc1cc2c(cc1NC(=O)C(Cl)Cl)-c1ccc(NC(=O)C(Cl)Cl)cc1C2` it is -98.5% (active). In the case of `Cc1cc(C)nc(NS(=O)(=O)c2ccc(Nc3nc4nc(NCc5ccccc5)nc(-c5ccc(O)cc5)c4c(=O)[nH]3)cc2)n1`, the growth is 19.5% (inactive).

For the compound `c1cnc2[nH]cc(-c3nc(-c4ccsc4)cs3)c2c1`, the growth was 115% (inactive). The figure for `C=CCN(CC=C)C(=O)[C@H](CC)[C@@H]1CC[C@@H](C)[C@@H]([C@H](C)[C@@H](O)[C@@H](C)C(=O)[C@H](CC)C2O[C@]3(C=C[C@@H](O)[C@]4(CC[C@@](C)([C@H]5CC[C@](O)(CC)[C@H](C)O5)O4)O3)[C@H](C)C[C@@H]2C)O1` (stereo not given in full) is 12.6% (inactive). As to `CC(=O)Nc1ccc(S(=O)(=O)N/N=C(\C)c2ccc(C)cc2C)cc1`, the growth was 101% (inactive). The value for `COc1cc(-c2nn(-c3cccc(NC(=O)CCN4CCN(Cc5ccccc5)CC4)c3)cc2-c2ccncc2)ccc1Cl` was -12.8% (active); that for `CCOC(=O)c1cc(C(=O)c2cc(OC)cc(OC)c2)n2ncc3ccccc3c12` was 69.1% (inactive). The figure for `C[n+]1c2ccccc2nc2ccccc21` is 50.6% (inactive). For `COc1ccc(C(=O)c2ccccc2CN2C(=O)c3ccccc3C2=O)cc1`, the growth was 105% (inactive). `Nc1ccc(CC[C@H]2CCC/C=C/[C@@H]3C[C@H](O)C[C@H]3[C@H](O)/C=C/C(=O)O2)cc1`: the growth is -15.3% (active). Take `O[C@@H]1CO[C@H]2[C@@H]1OC[C@@H]2O`: the growth is 101% (inactive).

On to `COc1ccc([C@H]2[C@H](C(=O)Nc3cccnc3)c3ccccc3C(=O)N2c2ccccc2)cc1`, for which the growth was 100% (inactive). The value for `CC1=CC2C(C(O)CC3(C)C2CC(C)C32OCOC23COCO3)C2(C)C/C(=C/O)C(=O)C=C12` (stereo not given) was 35% (inactive); that for `O=C(/C=C/c1cccc(B(O)O)c1)c1cccc(B(O)O)c1` was -86.4% (active). The value for `O=S(=O)(O)c1ccc(Cl)cc1` was 98.9% (inactive).

On to `CC(=O)OC1CC2C(C)(C)CCC[C@]2(C)C2=C1C(O)=C(C(C)C)C(=O)C2=O` (stereo not given in full), for which the growth is -76.1% (active). Regarding `COCCn1cc(-c2nc(-c3cccnc3)cs2)c2cc(F)ccc21`, the growth was 102% (inactive). The figure for `C[C@]12CCC3c4ccc(O)cc4C[C@@H](CCCCCCCCCS(=O)CCCC(F)(F)C(F)(F)F)C3C1CC[C@@H]2O` (stereo not given in full) is 87% (inactive). For `CC[C@@H](C(=O)[C@@H](C)[C@@H](O)[C@H](C)[C@@H]1O[C@@H]([C@@H](CC)C(=O)N(CC)CC)CC[C@@H]1C)C1O[C@]2(C=CC(=O)[C@]3(CC[C@@](C)([C@H]4CC[C@](O)(CC)[C@H](C)O4)O3)O2)[C@H](C)C[C@@H]1C` (stereo not given in full), the growth was 29% (inactive).
